This is an account of results in ChEMBL document CHEMBL5724796, “Tm Shift (DSF) assay results for EUbOPEN Chemogenomics Library” (2024).

What is called ΔTm is the shift of the melting midpoint relative to a reference.

Holding throughout (conditions): Compound concentration 20.0 uM
Assay [1] concerns the target Tyrosine-protein kinase ABL1 (Homo sapiens) (UniProt P00519).
For assay [2], the target named is Bromodomain-containing protein 4 (Homo sapiens) (UniProt O60885).
Assay [3] has as its target Cyclin-dependent kinase 2 (Homo sapiens) (UniProt P24941).
In assay [4] the target is Casein kinase I isoform delta (Homo sapiens) (UniProt P48730).
Assay [5] addresses Glycogen synthase kinase-3 beta (Homo sapiens) (UniProt P49841).
The target of assay [6] is Mitogen-activated protein kinase 1 (Homo sapiens) (UniProt P28482).
Assay [7] has as its target T1, Aurora kinase A (Homo sapiens) (UniProt O14965).
T1 sequence (whole entry): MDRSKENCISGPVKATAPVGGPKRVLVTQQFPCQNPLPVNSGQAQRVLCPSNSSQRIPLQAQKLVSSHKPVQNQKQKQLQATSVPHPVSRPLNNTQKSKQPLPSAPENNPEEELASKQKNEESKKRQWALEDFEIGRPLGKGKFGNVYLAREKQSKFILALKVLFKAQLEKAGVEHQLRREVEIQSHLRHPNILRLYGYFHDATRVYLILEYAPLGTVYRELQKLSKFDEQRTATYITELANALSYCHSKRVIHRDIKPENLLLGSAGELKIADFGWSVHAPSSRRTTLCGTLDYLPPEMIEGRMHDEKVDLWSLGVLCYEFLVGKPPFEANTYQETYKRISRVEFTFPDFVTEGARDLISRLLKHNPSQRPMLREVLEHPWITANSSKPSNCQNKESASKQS

Assay [8] has as its target T2, Transcription intermediary factor 1-alpha (Homo sapiens) (UniProt O15164).
T2 sequence (whole entry): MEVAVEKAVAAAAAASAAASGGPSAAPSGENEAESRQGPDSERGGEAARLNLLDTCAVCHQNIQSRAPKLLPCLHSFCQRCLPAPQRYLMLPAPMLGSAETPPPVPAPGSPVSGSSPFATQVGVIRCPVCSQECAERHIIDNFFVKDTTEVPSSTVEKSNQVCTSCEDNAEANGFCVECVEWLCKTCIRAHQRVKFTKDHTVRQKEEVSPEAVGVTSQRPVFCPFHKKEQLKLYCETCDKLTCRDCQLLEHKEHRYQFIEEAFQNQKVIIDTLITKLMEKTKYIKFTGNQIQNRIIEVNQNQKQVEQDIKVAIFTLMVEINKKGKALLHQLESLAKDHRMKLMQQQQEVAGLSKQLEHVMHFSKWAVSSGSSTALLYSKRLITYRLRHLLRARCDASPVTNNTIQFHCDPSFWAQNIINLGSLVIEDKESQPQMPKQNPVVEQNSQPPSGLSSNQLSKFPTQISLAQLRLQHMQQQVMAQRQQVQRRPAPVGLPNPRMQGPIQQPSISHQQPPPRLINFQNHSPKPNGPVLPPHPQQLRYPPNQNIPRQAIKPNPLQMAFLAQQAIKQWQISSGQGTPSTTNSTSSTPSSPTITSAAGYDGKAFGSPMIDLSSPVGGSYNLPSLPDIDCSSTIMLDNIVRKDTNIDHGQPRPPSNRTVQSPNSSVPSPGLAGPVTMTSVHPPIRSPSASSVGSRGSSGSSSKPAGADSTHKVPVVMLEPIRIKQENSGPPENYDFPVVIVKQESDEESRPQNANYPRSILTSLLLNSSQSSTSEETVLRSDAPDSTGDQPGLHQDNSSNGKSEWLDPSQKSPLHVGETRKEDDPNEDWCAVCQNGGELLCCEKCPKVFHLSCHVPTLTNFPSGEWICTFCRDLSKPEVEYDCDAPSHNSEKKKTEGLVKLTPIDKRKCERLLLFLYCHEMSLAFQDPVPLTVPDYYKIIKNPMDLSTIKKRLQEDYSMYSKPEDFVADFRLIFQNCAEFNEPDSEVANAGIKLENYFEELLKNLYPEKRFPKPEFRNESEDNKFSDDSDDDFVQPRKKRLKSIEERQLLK

Each structure is given as a SMILES string.

Sequence of Tyrosine-protein kinase ABL1 (Homo sapiens) (P00519 whole entry): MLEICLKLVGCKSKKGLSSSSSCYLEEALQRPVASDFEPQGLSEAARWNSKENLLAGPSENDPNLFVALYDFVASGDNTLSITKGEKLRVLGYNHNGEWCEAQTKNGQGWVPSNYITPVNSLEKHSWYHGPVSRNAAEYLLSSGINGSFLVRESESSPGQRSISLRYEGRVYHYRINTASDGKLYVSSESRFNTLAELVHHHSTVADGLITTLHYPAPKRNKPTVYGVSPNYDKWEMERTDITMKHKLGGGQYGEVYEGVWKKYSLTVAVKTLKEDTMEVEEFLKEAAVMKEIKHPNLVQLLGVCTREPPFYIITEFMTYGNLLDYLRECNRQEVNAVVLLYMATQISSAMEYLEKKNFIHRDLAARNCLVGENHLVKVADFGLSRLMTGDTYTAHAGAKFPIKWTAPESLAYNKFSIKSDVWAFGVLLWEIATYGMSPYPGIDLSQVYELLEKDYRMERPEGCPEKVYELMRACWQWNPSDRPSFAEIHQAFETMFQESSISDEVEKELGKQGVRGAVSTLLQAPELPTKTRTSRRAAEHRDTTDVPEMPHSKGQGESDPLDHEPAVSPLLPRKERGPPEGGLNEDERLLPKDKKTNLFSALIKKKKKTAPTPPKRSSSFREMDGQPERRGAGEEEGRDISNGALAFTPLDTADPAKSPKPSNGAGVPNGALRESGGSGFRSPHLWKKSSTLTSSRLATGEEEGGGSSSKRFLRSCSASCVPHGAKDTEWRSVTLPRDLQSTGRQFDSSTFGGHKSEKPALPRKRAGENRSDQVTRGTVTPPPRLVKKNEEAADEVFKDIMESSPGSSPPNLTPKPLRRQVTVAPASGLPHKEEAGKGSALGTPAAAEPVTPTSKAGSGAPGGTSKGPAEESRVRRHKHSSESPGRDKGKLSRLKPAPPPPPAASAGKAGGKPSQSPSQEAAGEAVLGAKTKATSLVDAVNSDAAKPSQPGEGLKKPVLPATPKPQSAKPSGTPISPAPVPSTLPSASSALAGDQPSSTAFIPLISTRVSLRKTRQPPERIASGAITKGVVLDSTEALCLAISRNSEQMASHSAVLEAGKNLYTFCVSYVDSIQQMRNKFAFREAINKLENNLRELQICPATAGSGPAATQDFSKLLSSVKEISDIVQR
Sequence of Casein kinase I isoform delta (Homo sapiens) (P48730 whole entry, looked up, canonical isoform): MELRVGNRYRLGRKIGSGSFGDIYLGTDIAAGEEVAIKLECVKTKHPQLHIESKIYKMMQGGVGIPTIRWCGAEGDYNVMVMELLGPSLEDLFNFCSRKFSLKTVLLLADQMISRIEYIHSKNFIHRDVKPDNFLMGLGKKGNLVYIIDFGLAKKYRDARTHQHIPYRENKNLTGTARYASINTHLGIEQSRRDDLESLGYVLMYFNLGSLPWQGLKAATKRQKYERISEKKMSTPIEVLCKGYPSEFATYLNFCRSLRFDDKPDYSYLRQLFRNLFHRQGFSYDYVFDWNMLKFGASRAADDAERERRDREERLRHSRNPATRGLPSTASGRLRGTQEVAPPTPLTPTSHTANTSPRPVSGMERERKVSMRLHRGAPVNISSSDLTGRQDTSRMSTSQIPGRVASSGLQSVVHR
Sequence of Glycogen synthase kinase-3 beta (Homo sapiens) (P49841 whole entry, looked up): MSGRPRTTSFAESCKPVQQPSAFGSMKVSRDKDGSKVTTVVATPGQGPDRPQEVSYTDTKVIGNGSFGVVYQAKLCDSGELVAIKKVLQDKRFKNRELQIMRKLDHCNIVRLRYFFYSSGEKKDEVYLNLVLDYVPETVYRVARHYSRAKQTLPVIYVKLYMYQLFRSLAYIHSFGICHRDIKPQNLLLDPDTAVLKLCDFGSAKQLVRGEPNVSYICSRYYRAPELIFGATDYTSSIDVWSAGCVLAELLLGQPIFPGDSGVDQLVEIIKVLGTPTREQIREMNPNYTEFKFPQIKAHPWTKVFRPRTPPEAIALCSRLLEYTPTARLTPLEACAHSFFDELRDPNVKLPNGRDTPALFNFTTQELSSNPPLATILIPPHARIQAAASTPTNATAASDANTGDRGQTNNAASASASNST
Sequence of Mitogen-activated protein kinase 1 (Homo sapiens) (P28482 whole entry): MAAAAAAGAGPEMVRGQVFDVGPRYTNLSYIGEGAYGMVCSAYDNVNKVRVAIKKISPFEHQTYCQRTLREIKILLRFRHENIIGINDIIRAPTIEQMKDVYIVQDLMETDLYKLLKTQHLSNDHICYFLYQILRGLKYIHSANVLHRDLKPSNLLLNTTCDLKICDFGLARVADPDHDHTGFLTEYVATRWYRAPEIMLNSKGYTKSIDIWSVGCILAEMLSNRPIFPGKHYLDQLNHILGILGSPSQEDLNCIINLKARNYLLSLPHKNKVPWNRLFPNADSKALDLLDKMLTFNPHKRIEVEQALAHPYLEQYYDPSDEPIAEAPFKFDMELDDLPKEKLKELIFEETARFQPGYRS

Take `CC(C)(F)C[C@H](N[C@@H](c1ccc(-c2ccc(S(C)(=O)=O)cc2)cc1)C(F)(F)F)C(=O)NC1(C#N)CC1`: the ΔTm was 0.21 °C in assay [1]; -2.13 °C in assay [2]; -0.11 °C in assay [3]; -0.06 °C in assay [4]; 0 °C in assay [5]; -1.51 °C in assay [6]. The shift in melting temperature (ΔTm) in assay [7] is -0.27 °C; in assay [8], -1.8 °C.

For `COc1cc(-c2cn(C)c(=O)c3cnccc23)cc(OC)c1CN(C)C`, the ΔTm in assay [1] was 0.4 °C; in assay [2], -1.71 °C; in assay [3] it was 0.82 °C; in assay [4], -0.03 °C; in assay [5], 0.26 °C; in assay [6], 0.18 °C. The ΔTm was -1.01 °C in assay [7] and 0.87 °C in assay [8].

Regarding `C=CCc1cccc(CNc2nc3ccccc3n2CCC)c1O`, the ΔTm in assay [1] was 0.28 °C; in assay [2] it was -1.55 °C; in assay [3], 0.45 °C; in assay [4], 0.21 °C; in assay [5], 0.95 °C; in assay [6], 0.22 °C. The ΔTm in assay [7] is -1.56 °C; in assay [8], 0.59 °C.

`Cc1ncsc1-c1ccc([C@H](C)NC(=O)[C@@H]2C[C@@H](O)CN2C(=O)[C@@H](NC(=O)CNC(=O)c2ccc(F)c(-c3ccc(N4C[C@@H](C)N(C)[C@@H](C)C4)c(NC(=O)c4c[nH]c(=O)cc4C(F)(F)F)c3)c2)C(C)(C)C)cc1`: the ΔTm is -0.64 °C in assay [1]; -6.28 °C in assay [2]; -0.94 °C in assay [3]; 0.81 °C in assay [4]; -3.51 °C in assay [5]; -15.7 °C in assay [6]. Besides, the ΔTm in assay [7] is -5.35 °C; in assay [8], 1.29 °C.

As to `CNCC[C@@H](Oc1ccccc1C)c1ccccc1`, the shift in melting temperature (ΔTm) was 0.14 °C in assay [1]; -2.85 °C in assay [2]; 0.13 °C in assay [3]; -0.25 °C in assay [4]; -0.38 °C in assay [5]; 0.18 °C in assay [6]. In addition, the ΔTm was -1.68 °C in assay [7] and 0.48 °C in assay [8].

For `Cc1cccc(N/N=C(\C(=O)c2cccs2)C(=O)C(F)(F)F)c1`, the ΔTm in assay [1] is 0.48 °C; in assay [2] it was -1.9 °C; in assay [3], 0.44 °C; in assay [4], -0.01 °C; in assay [5] it was -0.93 °C; in assay [6] it was 0.19 °C. In addition, the values for the ΔTm in assay [7] and in assay [8] were -1.9 °C and -1.89 °C, respectively.

`Cc1cc(C)c(CNC(=O)c2cc(-c3ccc(N4CCN(C)CC4)nc3)cc3c2c(C)cn3C(C)C)c(=O)[nH]1`: the ΔTm in assay [1] was 0.38 °C; in assay [2], -2.02 °C; in assay [3] it was 0.39 °C; in assay [4], 0.02 °C; in assay [5], 0 °C; in assay [6], 0.02 °C. Further, the figures for the ΔTm in assay [7] and in assay [8] were -1.34 °C and -0.72 °C, respectively.

As for `N#Cc1cccnc1N1CCN(C(=O)c2cccc(Cc3n[nH]c(=O)c4ccccc34)c2)CC1`, the ΔTm in assay [1] is 0.57 °C; in assay [2], -2.92 °C; in assay [3] it was 0.15 °C; in assay [4], 0.14 °C; in assay [5], -0.23 °C; in assay [6] it was 0.24 °C. In addition, the ΔTm in assay [7] is -2.06 °C; in assay [8] it was -0.96 °C.

For `CC(C)C(=O)c1c(C(C)C)nn2ccccc12`, the ΔTm in assay [1] was 0.8 °C; in assay [2], -2.97 °C; in assay [3] it was 0.95 °C; in assay [4], 0.19 °C; in assay [5] it was -0.21 °C; in assay [6], 0.12 °C. Moreover, the ΔTm in assay [7] was -2.35 °C; in assay [8] it was 0.7 °C.

For `CC(C)c1c(-c2cnn(C(C)(C)C)c2)[nH]c2c(C#N)cnn2c1=O`, the ΔTm was 0.32 °C in assay [1]; -1.11 °C in assay [2]; 0.15 °C in assay [3]; -0.24 °C in assay [4]; 0.53 °C in assay [5]; 0.3 °C in assay [6]. The ΔTm is -0.18 °C in assay [7] and 0.36 °C in assay [8].

In the case of `CCN(CCN(C)C)C(=O)CNCc1cc(C(N)=O)ccn1`, the ΔTm in assay [1] was 0.33 °C; in assay [2] it was -1.29 °C; in assay [3], 0.23 °C; in assay [4], -0.08 °C; in assay [5] it was 0.25 °C; in assay [6] it was -0.01 °C. Besides, the ΔTm was -1.34 °C in assay [7] and -0.57 °C in assay [8].

Consider `CCN(c1cc(-c2ccc(CN3CCOCC3)cc2)cc(C(=O)NCc2c(C)cc(C)[nH]c2=O)c1C)C1CCOCC1`, for which the ΔTm was 0.22 °C in assay [1]; -1.59 °C in assay [2]; -0.42 °C in assay [3]; 0.03 °C in assay [4]; 0 °C in assay [5]; -4.86 °C in assay [6]. For the same compound, the ΔTm is -1.94 °C in assay [7] and -2.54 °C in assay [8].

Turning to `COc1cc(C(C)C)c2c(c1)S(=O)(=O)N(COc1cc(=O)n3cccc(OCCN4CCCCC4)c3n1)C2=O`, the shift in melting temperature (ΔTm) is 0.26 °C in assay [1]; -2.34 °C in assay [2]; -0.17 °C in assay [3]; 0.5 °C in assay [4]; 0.26 °C in assay [5]; -0.23 °C in assay [6]. Besides, the values for the ΔTm in assay [7] and in assay [8] were 2.88 °C and -1.28 °C, respectively.

`CCC(NC(=O)C(CC(C)C)NC(=O)OCc1ccccc1)C(=O)C(=O)NCCCN1CCOCC1` (stereo unspecified): the shift in melting temperature (ΔTm) is 0.13 °C in assay [1]; -2.44 °C in assay [2]; -0.24 °C in assay [3]; 0.08 °C in assay [4]; -1.31 °C in assay [5]; -0.33 °C in assay [6]. The ΔTm in assay [7] was -0.93 °C; in assay [8], -1.35 °C.

As for `CS(=O)(=O)Nc1ccc2oc3c(OC(F)F)ccc(C(=O)Nc4c(Cl)cncc4Cl)c3c2c1`, the ΔTm was 0.6 °C in assay [1]; -1.02 °C in assay [2]; -0.16 °C in assay [3]; -1.11 °C in assay [4]; -0.39 °C in assay [5]; 0.24 °C in assay [6]. Besides, the ΔTm is -1.56 °C in assay [7] and 0.09 °C in assay [8].

For the compound `CNCCC(Oc1ccccc1OC)c1ccccc1` (stereo unspecified), the ΔTm was 0.01 °C in assay [1]; -1.45 °C in assay [2]; -0.03 °C in assay [3]; -0.42 °C in assay [4]; -0.93 °C in assay [5]; 0.05 °C in assay [6]. For the same compound, the ΔTm in assay [7] is -1.7 °C; in assay [8], 0.03 °C.

Consider `CC#C[C@]1(O)CC[C@H]2[C@@H]3CCC4=CC(=O)CCC4=C3[C@@H](c3ccc(N(C)C)cc3)C[C@@]21C`, for which the ΔTm in assay [1] is 0.11 °C; in assay [2], -2.39 °C; in assay [3], -0.02 °C; in assay [4], 0.02 °C; in assay [5], -1.3 °C; in assay [6] it was -0.7 °C. The results for the ΔTm in assay [7] and in assay [8] were -1.55 °C and -0.92 °C, respectively.
